Experiment [1] in a line: Nuclear factor erythroid 2-related factor 2/antioxidant responsive element (Nrf2/ARE) small molecule agonists: qHTS cell viability counter screen in human keratinocytes (AID 1919968; active means well fitted curve in the direction sought with a large enough effect in the repeat runs; an effect the other way counts as inactive or inconclusive; further: nearly all actives have a fitted effect of over 55% in size). In short, it runs like this:
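Viability counter-screen: KeratinoSens reporter cells, DMSO-delivered compounds, 23 h at 37 C, CellTiter-Fluor fluorescence.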
On the technique in general: Quantitative high-throughput screening tests each substance at several concentrations.

Experiment [2] in a line: Nuclear factor erythroid 2-related factor 2/antioxidant responsive element (Nrf2/ARE) small molecule agonists: luciferase reporter gene qHTS assay in human keratinocytes (AID 1919969). Further: nearly all actives have a fitted effect of over 35% in size. Further: potency means the concentration at half of the fitted maximal effect.
The target of experiment [3] is Gonadotropin-releasing hormone receptor (Homo sapiens) (UniProt P30968). Nature of the experiment: Human gonadotropin-releasing hormone receptor (GnRHR) small molecule agonists, calcium flux assay in GnRHR-HEK293 cells (AID 1920063). Further: nearly all actives have a fitted effect of over 35% in size. In short, it runs like this: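 Tox21-format agonist screen using human GnRHR-expressing HEK293 cells and a fluorescent calcium dye; kinetic 3-min fluorescence reading after compound addition, 15-point concentration series run in triplicate.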

Experiment [4] has as its target KiSS-1 receptor (Homo sapiens) (UniProt Q969F8). Kind of experiment: Human kisspeptin (KISS1R) small molecule agonists, calcium flux assay in KISS1R-HEK293 cells (AID 1920064; active means well fitted curve in the direction sought with a large enough effect in the repeat runs; an effect the other way counts as inactive or inconclusive). The procedure, abridged: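 Intracellular calcium mobilization in KISS1R-HEK293 cells was recorded by fluorescence (Ex/Em 480/540) for 3 min following compound addition to cells pre-loaded 1 h with calcium dye.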
Background: Calcium assays in cells follow changes in intracellular calcium, usually with a dye or a luminescent sensor.

Experiment [5] in a line: G protein-coupled receptor (GPCR) small molecule agonists, calcium flux assay: HEK293 wild type cell line counter screen (AID 1920065). In short, it runs like this:
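In this agonist-mode screen, ATP is the positive control and DMSO the vehicle. Cells grow 18 h before a 1 h dye incubation at 37 C; signal is taken at Ex/Em 480/540 over 3 min.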

The nature of experiment [6]: p53 small molecule agonists, cell-based qHTS assay with human liver microsomes (AID 1963577).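 Further: p53 response element beta-lactamase reporter cells with liver microsomes plus NADPH.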 In short, it runs like this:
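With metabolic activation: human liver microsomes (0.5 mg/mL final) plus NADPH (0.5 mg/mL final) added alongside compounds to p53RE-bla cells; 16 h 37 C exposure; beta-lactamase read by LiveBLAzer fluorescence.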

Experiment [7] is described as follows: p53 small molecule agonists, cell-based qHTS assay with rat liver microsomes (AID 1963578). The procedure, abridged:
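Metabolic activation by rat liver microsomes and NADPH, each 0.5 mg/mL final, added right after compounds to p53RE-bla reporter cells (4,000/well, plated 5 h earlier). 16 h at 37 C, then LiveBLAzer substrate for 2 h at room temperature in the dark; fluorescence read-out.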

Experiment [8] is described as follows: p53 small molecule agonists, cell-based qHTS assay with human liver microsomes: qHTS cell viability counter screen (AID 1963579). Further: nearly all actives have a fitted effect of over 45% in size. In short, it runs like this:
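Metabolic activation used human liver microsomes and NADPH, both 0.5 mg/mL final, over 16 hours at 37 C on p53RE-bla cells (4,000/well). Cytotoxicity measured by CellTiter-Glo luminescence, 30 min at room temperature.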

Experiment [9] in a line: p53 small molecule agonists, cell-based qHTS assay with rat liver microsomes: qHTS cell viability counter screen (AID 1963580). Further: nearly all actives have a fitted effect of over 45% in size. In short, it runs like this: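 p53RE-bla HCT-116 cells (4,000/well) rested 5 h at 37 C, then given Tox21 compounds in DMSO with rat liver microsomes (0.5 mg/mL final) plus NADPH (0.5 mg/mL final) for 16 h at 37 C. Viability read by CellTiter-Glo luminescence after 30 min at room temperature.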

A short description of experiment [10]: p53 small molecule agonists, cell-based qHTS assay: qHTS cell viability counter screen (AID 1963581). Further: nearly all actives have a fitted effect of over 45% in size. The procedure, abridged:
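Compounds are pinned onto HCT-116 p53RE-bla cells and left 16 h at 37 C. Following the reporter FRET read, ATP is quantified by CellTiter-Glo luminescence after 30 min at room temperature.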

The nature of experiment [11]: p53 small molecule agonists, cell-based qHTS assay (AID 1963582; active means well fitted activation curve with a large enough effect in the signal ratio in the repeat runs, not every such curve was filed as active; the % refers to the signal ratio). In short, it runs like this: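 Agonist activity was scored from beta-lactamase FRET fluorescence in p53RE-bla cells treated 16 h at 37 C with compounds in DMSO, substrate incubation being 2 h at room temperature.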
Experiment [12] has as its target 5-hydroxytryptamine receptor 2A (Homo sapiens) (UniProt P28223). Kind of experiment: 5-hydroxytryptamine receptor 2A (HTR2A) small molecule antagonists, cell-based qHTS assay (AID 1963586). Further: nearly all actives have a fitted effect of over 45% in size. Further: potency means the concentration at half of the fitted maximal effect. The procedure, abridged:
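Antagonist-mode intracellular calcium assay: DOI (4 nM) added after 5 min compound pre-incubation at room temperature to dye-loaded HTR2A-CHO cells. Fluorescence followed for 3 min, sampled every second.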

Experiment [13] has the same target. Kind of experiment: 5-hydroxytryptamine receptor 2A (HTR2A) small molecule agonists, cell-based qHTS assay (AID 1963587). Further: nearly all actives have a fitted effect of over 30% in size. Further: potency means the concentration at half of the fitted maximal effect. The procedure, abridged: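 HTR2A-CHO cells, plated 18 h at 37 C/5% CO2, dye-loaded 1 h at 37 C; compounds in DMSO added by pin tool (agonist mode). Intracellular calcium flux read as kinetic fluorescence on FDSS over 2 min at 1 s intervals.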

The target of experiment [14] is Muscarinic acetylcholine receptor M1 (Homo sapiens) (UniProt P11229). Kind of experiment: Cholinergic receptor muscarinic 1 (CHRM1) small molecule antagonists, cell-based qHTS assay (AID 1963588). Further: nearly all actives have a fitted effect of over 40% in size. Further: potency means the concentration at half of the fitted maximal effect. In short, it runs like this: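 CHRM1-CHO calcium-flux assay, antagonist mode. Cells were seeded 18 h, dye-loaded 1 h at 37 C and given compound for 5 min at RT, then acetylcholine was added at 50nM. FDSS fluorescence was read 3 min; 15 concentrations, three runs.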

Experiment [15] has the same target. Nature of the experiment: Cholinergic receptor muscarinic 1 (CHRM1) small molecule agonists, cell-based qHTS assay (AID 1963589). Further: nearly all actives have a fitted effect of over 35% in size. The procedure, abridged:
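Stable CHRM1-CHO cells (human receptor) were incubated 18 h, dye-loaded for 1 h at 37 C and exposed to test compounds for agonist activity, with calcium-dependent fluorescence followed kinetically.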

Experiment [16] is described as follows: cAMP Responsive Elements (CRE) small molecule agonists, cell-based qHTS assay (AID 1963590). The procedure, abridged: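 FRET-based beta-lactamase readout (LiveBLAzer B/G, 2 h RT) quantified CRE activation in HEK 293T CRE-bla cells after 3 h treatment with DMSO-dissolved compounds.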
Experiment [17] can be described thus: cAMP Responsive Elements (CRE) small molecule antagonists, cell-based qHTS assay (AID 1963591; active means well fitted inhibition curve with a large enough effect in the signal ratio in the repeat runs, not every such curve was filed as active; the % refers to the signal ratio). In short, it runs like this: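 qHTS in CRE-bla HEK 293T cells: compound in DMSO, then 0.25 uM NKH477 (final), 3 h at 37 °C/5% CO2; beta-lactamase FRET read-out after 2 h substrate incubation.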
Experiment [18] addresses Beta-2 adrenergic receptor (Homo sapiens) (UniProt P07550). Kind of experiment: Adrenergic beta2 receptor (ADRB2) small molecule antagonists, cell-based qHTS assay (AID 1963592). Further: series mostly up to about 92 µM; nearly all actives have a fitted effect of over 50% in size. In short, it runs like this:
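Cells (CHO, stable ADRB2 overexpression) incubated 18-20hr at 37C; compounds added from DMSO; agonist mix (1nM isoproterenol, 100uM IBMX, 25uM Ro-20-1724) added; 0.5hr RT; d2-cAMP and anti-cAMP-cryptate added; 1hr RT; 665/615 nm read.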

Experiment [19] addresses D(2) dopamine receptor (Homo sapiens) (UniProt P14416). Nature of the experiment: Dopamine D2 receptor (DRD2) small molecule agonists, cell-based qHTS assay (AID 1963594). Further: nearly all actives have a fitted effect of over 35% in size. In short, it runs like this:
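HEK293 cells stably expressing DRD2 were cultured 24 h at 37 C, then given Ro20-1724 (0.1 mM final) and compounds for 10 min at room temperature. NKH477 (200nM) was then added for 30 min. cAMP was read by HTRF.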

For experiment [20] the target is unchanged. Kind of experiment: Dopamine D2 receptor (DRD2) small molecule antagonists, cell-based qHTS assay (AID 1963595; active means well fitted inhibition curve with a large enough effect in the signal ratio in the repeat runs, with a control signal flat; the % refers to the signal ratio). The procedure, abridged: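 HTRF cAMP read-out at 665 and 620 nm emission (340 nm excitation). Antagonist mode: compounds were tested against 12 nM quinpirole in DRD2-HEK293 cells, with 200 nM NKH477 raising cAMP and 0.1 mM Ro20-1724 blocking its breakdown.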

The values that follow come from PubChem BioAssay (Tox21).

Where “and” joins values, the source holds several entries; their conditions need not be identical. Equal values may be shown once. Records with an inconclusive call do not appear. Where a structure was tested more than once in an assay, its records may differ in their call. Calls of active or inactive are those of the source. Unless noted, the call rests on the fitted dose curve.

Beta-2 adrenergic receptor (Homo sapiens), sequence (P07550 whole entry, looked up): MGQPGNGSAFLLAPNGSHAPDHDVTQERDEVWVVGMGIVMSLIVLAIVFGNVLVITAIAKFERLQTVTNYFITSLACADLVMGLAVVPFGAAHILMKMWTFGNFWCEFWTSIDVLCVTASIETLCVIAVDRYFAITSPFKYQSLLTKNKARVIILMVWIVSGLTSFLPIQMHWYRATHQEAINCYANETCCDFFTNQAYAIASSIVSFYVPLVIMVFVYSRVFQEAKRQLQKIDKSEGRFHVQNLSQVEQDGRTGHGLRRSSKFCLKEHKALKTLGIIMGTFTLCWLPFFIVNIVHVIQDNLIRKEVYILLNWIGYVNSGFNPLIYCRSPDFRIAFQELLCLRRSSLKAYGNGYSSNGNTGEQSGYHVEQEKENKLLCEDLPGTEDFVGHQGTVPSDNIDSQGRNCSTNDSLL
5-hydroxytryptamine receptor 2A (Homo sapiens), sequence (P28223 whole entry, looked up): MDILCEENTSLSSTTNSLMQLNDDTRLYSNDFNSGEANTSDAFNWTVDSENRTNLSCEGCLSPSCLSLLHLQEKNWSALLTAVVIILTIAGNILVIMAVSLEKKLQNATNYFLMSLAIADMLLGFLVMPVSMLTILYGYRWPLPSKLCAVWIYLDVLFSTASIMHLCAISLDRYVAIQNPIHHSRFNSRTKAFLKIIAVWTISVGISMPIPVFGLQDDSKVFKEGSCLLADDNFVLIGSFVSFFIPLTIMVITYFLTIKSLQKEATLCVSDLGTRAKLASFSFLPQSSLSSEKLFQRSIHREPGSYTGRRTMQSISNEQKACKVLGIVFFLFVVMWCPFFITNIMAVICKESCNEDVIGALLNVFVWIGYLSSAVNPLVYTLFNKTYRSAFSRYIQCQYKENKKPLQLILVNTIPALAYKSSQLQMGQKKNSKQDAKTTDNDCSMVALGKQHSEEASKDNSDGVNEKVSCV
Muscarinic acetylcholine receptor M1 (Homo sapiens), sequence (P11229 whole entry, looked up): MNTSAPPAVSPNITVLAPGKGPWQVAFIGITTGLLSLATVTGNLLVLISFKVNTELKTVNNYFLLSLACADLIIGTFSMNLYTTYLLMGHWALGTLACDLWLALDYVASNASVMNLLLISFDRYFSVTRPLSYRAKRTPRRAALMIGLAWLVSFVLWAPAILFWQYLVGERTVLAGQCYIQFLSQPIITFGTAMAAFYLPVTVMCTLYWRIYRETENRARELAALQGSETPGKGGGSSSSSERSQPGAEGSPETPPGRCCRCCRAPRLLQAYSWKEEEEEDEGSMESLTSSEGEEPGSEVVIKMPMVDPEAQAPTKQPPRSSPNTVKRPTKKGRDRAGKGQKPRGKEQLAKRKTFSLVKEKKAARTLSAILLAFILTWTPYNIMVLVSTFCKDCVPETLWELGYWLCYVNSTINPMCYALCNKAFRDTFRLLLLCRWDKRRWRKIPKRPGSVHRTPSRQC
D(2) dopamine receptor (Homo sapiens), sequence (P14416 whole entry, looked up): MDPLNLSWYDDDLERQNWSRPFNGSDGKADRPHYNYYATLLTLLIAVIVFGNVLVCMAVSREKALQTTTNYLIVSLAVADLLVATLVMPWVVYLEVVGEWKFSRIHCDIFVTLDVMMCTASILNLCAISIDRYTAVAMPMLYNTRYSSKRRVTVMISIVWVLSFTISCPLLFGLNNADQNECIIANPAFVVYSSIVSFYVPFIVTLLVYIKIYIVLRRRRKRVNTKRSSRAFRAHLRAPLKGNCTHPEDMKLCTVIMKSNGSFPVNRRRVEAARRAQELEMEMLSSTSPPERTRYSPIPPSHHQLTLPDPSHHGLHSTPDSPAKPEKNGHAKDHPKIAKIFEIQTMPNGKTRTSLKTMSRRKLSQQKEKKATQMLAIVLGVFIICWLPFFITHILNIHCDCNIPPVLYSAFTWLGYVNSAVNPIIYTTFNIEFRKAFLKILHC
KiSS-1 receptor (Homo sapiens), sequence (Q969F8 whole entry, looked up): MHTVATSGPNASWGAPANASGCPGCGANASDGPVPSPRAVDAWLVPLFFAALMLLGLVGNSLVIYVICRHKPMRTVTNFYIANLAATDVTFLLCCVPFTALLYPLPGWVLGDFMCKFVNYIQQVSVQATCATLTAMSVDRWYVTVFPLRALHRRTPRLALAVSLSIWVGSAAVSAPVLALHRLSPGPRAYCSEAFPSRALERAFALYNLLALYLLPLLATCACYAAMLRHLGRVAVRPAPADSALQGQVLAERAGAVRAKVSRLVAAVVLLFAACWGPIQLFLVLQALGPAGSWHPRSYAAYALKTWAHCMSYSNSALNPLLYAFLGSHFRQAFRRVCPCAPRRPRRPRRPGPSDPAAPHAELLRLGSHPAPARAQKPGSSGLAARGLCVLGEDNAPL
Gonadotropin-releasing hormone receptor (Homo sapiens), sequence (P30968 whole entry, looked up): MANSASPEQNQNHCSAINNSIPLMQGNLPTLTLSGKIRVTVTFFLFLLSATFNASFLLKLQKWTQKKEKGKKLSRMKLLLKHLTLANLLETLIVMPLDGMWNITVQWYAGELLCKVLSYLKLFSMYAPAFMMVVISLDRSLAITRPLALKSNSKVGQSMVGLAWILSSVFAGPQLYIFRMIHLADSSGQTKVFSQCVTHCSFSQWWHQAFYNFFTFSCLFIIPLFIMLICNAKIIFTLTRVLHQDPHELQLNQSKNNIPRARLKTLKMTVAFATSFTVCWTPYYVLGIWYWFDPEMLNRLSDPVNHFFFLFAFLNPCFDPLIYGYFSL

For the molecule `Nc1ccc(Nc2ccccc2)cc1`, the Potency entry in experiment [1], in experiment [3], in [4], in experiment [5], in experiment [6] and in [7] was “inactive” throughout. Moreover, the Potency entry in experiment [8], in experiment [9], in experiment [10], in experiment [11], in experiment [14] and in experiment [15] was “inactive” in each case. Besides, the Potency entry in [16] was “inactive”. In addition, the Potency in experiment [2] is 53.9 µM (active) and inactive and 30.6 µM (active); in experiment [12] it was “inactive and 3.75 µM (active)”; in [13], 7.68 µM (active) and 24.6 µM (active) and 3.89 µM (active).
With `CC(=O)CCC=C(C)C`, the Potency entry in [1], in experiment [2], in [3], in experiment [4], in experiment [5] and in experiment [6] was “inactive” throughout. Moreover, the Potency result in [7], in experiment [8], in experiment [9], in [10], in [11] and in [12] was “inactive” in each case. Also, the Potency result in experiment [13], in [14], in experiment [15], in experiment [16], in experiment [17] and in [18] was “inactive” each time. For the same molecule, the Potency entry in experiment [19] and in [20] was “inactive” throughout.
In the case of `CCCCCCOCCO`, the Potency result in [1], in experiment [2], in [3], in [4], in [5] and in [6] was “inactive” throughout. In addition, the Potency result in experiment [7], in experiment [8], in [9], in experiment [10], in experiment [11] and in experiment [12] was “inactive” in each case. Further, the Potency result in [13], in experiment [14], in experiment [15], in experiment [16], in experiment [17] and in experiment [18] was “inactive” throughout. Further, the Potency result in experiment [19] and in [20] was “inactive” throughout.
`CC1(C)S[C@@H]2[C@H](NC(=O)COc3ccccc3)C(=O)N2[C@H]1C(=O)O`: the Potency entry in experiment [1], in experiment [2], in experiment [3], in experiment [4], in experiment [5] and in [6] was “inactive” each time. Further, the Potency entry in experiment [7], in experiment [8], in experiment [9], in experiment [10], in [11] and in experiment [12] was “inactive” throughout. Further, the Potency result in experiment [13], in experiment [14], in [15], in experiment [16], in experiment [17] and in experiment [18] was “inactive” in each case. Besides, the Potency result in [19] and in [20] was “inactive” each time.
As to `c1ccc2cc3ccccc3cc2c1`, the Potency result in [1], in experiment [2], in experiment [3], in experiment [4], in experiment [5] and in experiment [6] was “inactive” throughout. The Potency entry in experiment [7], in experiment [8], in experiment [9], in [10], in experiment [11] and in experiment [12] was “inactive” each time. The Potency entry in [13], in [14], in [15], in experiment [16], in experiment [17] and in [18] was “inactive” throughout. In [19], the Potency result was “inactive”.
For `C=C(C)C(N)=O`, the Potency entry in [1], in experiment [2], in experiment [3], in experiment [4], in [5] and in experiment [6] was “inactive” throughout. For the same molecule, the Potency result in experiment [7], in [8], in experiment [9], in experiment [10], in experiment [11] and in experiment [12] was “inactive” each time. Moreover, the Potency entry in [13], in [15], in [16], in experiment [17], in [18] and in experiment [19] was “inactive” in each case. Further, in experiment [20], the Potency result was “inactive”. For the same molecule, the Potency in [14] was 847 nM (active) and inactive.
As to `OCCOCCOCCOCCO`, the Potency entry in [1], in [2], in experiment [3], in experiment [4], in experiment [5] and in experiment [6] was “inactive” in each case. Also, the Potency result in experiment [7], in experiment [8], in experiment [9], in [10], in experiment [11] and in [12] was “inactive” each time. Besides, the Potency result in [13], in experiment [14], in experiment [15], in experiment [16], in experiment [17] and in experiment [18] was “inactive” in each case. The Potency result in [19] and in [20] was “inactive” each time.
On to `Cc1ncc(CO)c(CO)c1O`, for which the Potency entry in experiment [1], in experiment [2], in [3], in experiment [4], in experiment [5] and in experiment [6] was “inactive” in each case. Further, the Potency result in [7], in [8], in experiment [9], in experiment [10], in experiment [11] and in [12] was “inactive” throughout. Also, the Potency entry in experiment [13], in [14], in experiment [15], in experiment [16], in experiment [17] and in [18] was “inactive” each time. For the same molecule, the Potency result in experiment [19] and in experiment [20] was “inactive” throughout.
